Measured values taken from the supplement of paper PMC10849652.
The full data set covers some 7,900 targets. This sample favours those with a hit. About 0.6% of all pairs of compound and target were hits. A number with no mark means an inactive call.

How the values were obtained:
Assay in all cases: log2 fold change, soluble protein after heating vs DMSO (PISA); higher = thermal stabilisation; K562 cells, 10 uM, 30 min; active = over 0.2 and 3.5 SD of the protein, either way, in both replicates (recomputed)
bafetinib = compound: Cc1ccc(NC(=O)c2ccc(CN3CC[C@H](N(C)C)C3)c(C(F)(F)F)c2)cc1Nc1nccc(-c2cncnc2)n1 [bafetinib]
Summary of the method: (§1)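 K562 cells at 2×10^6 cells/mL were exposed to 10 μM compound for 30 min, then aliquots were heated for 3 min across 48°C-58°C, pooled, and extracted in PBS containing 0.5% NP-40 at 4°C. The supernatant after 21,000xg for 90 min was taken as soluble protein and measured by TMTpro 16plex LC-MS/MS with channel sums equalised. Thermal stability is reported relative to control samples, with values from duplicates. Fold changes are given on a log2 scale.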

[1] = compound: Cc1cccc(CC(=O)N2CCc3c2ccc(-c2cn(C)c4ncnc(N)c24)c3F)n1
Summary of the method: as §1

nilotinib = compound: Cc1cn(-c2cc(NC(=O)c3ccc(C)c(Nc4nccc(-c5cccnc5)n4)c3)cc(C(F)(F)F)c2)cn1 [nilotinib]
Summary of the method: as §1

[2] = compound: Cc1nc(Nc2n[nH]c3c2CN(C(=O)N[C@H](CN(C)C)c2ccccc2)C3(C)C)c2sccc2n1
Summary of the method: as §1

dasatinib = compound: Cc1nc(Nc2ncc(C(=O)Nc3c(C)cccc3Cl)s2)cc(N2CCN(CCO)CC2)n1 [dasatinib]
Summary of the method: as §1

[3] = compound: Cc1ncc(-c2ccnc(Nc3ccc(S(C)(=O)=O)cc3)n2)n1C(C)C
Summary of the method: as §1

[4] = compound: Cn1cc(-c2ccc3c(c2)CCN3C(=O)Cc2cccc(C(F)(F)F)c2)c2c(N)ncnc21
Summary of the method: as §1

tipifarnib = compound: Cn1cncc1[C@@](N)(c1ccc(Cl)cc1)c1ccc2c(c1)c(-c1cccc(Cl)c1)cc(=O)n2C [tipifarnib]
Summary of the method: as §1

mubritinib = compound: FC(F)(F)c1ccc(/C=C/c2nc(COc3ccc(CCCCn4ccnn4)cc3)co2)cc1 [mubritinib]
Summary of the method: as §1

[5] = compound: Cn1cc(-c2ccc3nnc(C(F)(F)c4ccc5ncccc5c4)n3n2)cn1
Summary of the method: as §1

Chain of UniProt Q8N357 (Q8N357 whole entry, looked up): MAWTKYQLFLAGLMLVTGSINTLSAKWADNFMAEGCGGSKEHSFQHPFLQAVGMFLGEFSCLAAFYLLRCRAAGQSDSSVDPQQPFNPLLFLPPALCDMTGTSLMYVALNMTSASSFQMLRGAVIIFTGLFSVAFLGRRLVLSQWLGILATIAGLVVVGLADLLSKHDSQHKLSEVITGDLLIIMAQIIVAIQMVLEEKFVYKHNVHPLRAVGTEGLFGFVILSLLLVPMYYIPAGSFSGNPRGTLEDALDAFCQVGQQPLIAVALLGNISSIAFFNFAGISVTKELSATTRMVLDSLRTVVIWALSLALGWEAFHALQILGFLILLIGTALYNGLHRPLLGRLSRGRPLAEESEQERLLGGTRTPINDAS
Chain of UniProt P20226 (P20226 whole entry, looked up): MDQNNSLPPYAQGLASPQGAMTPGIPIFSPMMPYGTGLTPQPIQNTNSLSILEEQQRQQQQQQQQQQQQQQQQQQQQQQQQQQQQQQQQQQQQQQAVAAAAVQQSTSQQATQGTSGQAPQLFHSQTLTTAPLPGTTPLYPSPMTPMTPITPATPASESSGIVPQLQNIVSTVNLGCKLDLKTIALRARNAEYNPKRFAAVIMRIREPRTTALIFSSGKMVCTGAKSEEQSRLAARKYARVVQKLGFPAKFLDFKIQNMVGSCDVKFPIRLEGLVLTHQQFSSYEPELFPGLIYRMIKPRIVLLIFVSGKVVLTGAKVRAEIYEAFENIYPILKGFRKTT
Chain of UniProt Q92581 (Q92581 whole entry, looked up): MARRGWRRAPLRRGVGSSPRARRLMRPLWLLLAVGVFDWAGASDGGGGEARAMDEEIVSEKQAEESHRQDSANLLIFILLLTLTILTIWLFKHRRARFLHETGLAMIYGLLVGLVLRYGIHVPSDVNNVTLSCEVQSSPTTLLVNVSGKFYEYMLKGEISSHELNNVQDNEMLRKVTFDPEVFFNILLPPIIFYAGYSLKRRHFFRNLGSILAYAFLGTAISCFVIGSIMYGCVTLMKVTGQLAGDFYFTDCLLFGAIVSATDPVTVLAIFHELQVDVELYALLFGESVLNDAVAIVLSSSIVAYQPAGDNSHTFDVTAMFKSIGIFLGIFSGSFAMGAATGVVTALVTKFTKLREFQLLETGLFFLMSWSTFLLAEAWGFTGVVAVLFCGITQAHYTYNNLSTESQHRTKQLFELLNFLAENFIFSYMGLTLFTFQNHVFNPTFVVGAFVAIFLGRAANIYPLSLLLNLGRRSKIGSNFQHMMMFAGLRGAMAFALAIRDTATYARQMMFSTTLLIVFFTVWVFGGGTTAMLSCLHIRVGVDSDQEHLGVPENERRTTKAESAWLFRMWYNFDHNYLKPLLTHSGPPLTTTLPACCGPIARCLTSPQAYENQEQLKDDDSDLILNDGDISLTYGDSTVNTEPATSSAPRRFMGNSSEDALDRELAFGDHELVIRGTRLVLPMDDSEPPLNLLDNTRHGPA
Chain of UniProt Q96QD8 (Q96QD8 whole entry, looked up): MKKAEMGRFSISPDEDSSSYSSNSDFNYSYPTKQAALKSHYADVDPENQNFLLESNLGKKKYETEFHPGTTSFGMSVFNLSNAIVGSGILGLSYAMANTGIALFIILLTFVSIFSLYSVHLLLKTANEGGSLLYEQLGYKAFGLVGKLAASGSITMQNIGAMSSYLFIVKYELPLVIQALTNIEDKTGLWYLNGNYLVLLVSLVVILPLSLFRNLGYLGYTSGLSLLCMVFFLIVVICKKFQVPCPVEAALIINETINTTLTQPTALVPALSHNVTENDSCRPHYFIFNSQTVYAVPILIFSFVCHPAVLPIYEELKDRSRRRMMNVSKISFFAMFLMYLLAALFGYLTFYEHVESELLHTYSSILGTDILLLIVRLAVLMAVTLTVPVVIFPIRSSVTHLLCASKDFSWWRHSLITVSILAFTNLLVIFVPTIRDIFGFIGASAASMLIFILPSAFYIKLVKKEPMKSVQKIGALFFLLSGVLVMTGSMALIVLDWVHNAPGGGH
Chain of UniProt Q12824 (Q12824 whole entry, looked up): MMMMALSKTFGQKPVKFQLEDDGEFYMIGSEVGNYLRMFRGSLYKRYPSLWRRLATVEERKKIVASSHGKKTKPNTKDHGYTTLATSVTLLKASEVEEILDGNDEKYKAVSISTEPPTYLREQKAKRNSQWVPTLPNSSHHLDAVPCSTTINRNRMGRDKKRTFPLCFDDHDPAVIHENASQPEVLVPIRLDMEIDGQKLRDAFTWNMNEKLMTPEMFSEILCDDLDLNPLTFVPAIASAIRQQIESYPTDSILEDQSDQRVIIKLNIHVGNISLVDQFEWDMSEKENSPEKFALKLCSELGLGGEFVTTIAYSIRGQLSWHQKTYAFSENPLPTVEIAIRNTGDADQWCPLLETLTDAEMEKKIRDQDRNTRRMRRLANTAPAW
Chain of UniProt P78383 (P78383 whole entry, looked up): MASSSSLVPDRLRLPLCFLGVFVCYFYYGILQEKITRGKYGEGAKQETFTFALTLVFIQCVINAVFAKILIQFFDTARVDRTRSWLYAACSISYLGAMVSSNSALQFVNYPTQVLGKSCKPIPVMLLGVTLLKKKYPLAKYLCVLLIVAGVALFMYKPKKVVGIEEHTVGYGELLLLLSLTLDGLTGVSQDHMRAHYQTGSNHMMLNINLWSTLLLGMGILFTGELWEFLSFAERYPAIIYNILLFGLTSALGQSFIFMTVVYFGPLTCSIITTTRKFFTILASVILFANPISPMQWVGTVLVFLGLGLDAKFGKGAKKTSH
Chain of UniProt O76062 (O76062 whole entry, looked up): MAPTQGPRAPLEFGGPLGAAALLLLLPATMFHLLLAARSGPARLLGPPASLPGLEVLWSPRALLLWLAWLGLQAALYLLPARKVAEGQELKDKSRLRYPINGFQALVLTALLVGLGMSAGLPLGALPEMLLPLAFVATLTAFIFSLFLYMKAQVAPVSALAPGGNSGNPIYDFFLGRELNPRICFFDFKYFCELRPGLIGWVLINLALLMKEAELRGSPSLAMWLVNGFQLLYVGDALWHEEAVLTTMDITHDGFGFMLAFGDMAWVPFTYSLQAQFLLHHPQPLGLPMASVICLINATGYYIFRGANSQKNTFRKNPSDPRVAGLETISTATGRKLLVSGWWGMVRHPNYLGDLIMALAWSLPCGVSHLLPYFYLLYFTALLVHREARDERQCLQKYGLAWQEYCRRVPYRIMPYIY
Chain of UniProt Q6J4K2 (Q6J4K2 whole entry, looked up): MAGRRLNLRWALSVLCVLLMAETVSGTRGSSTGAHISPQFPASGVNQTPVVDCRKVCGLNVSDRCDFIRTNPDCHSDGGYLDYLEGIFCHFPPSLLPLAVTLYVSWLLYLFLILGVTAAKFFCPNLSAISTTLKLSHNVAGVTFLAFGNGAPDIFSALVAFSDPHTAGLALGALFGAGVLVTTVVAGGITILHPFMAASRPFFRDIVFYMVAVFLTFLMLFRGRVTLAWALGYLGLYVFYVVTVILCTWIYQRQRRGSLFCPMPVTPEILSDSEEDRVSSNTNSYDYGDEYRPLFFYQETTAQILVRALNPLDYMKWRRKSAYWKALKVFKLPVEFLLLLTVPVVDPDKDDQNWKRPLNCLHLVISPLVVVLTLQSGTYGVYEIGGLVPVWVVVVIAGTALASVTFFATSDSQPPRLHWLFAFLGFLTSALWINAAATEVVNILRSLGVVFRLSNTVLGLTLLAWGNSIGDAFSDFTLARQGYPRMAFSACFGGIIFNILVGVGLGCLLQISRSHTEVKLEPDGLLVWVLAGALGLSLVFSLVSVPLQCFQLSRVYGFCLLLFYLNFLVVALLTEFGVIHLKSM
Chain of UniProt Q6PCB7 (Q6PCB7 whole entry, looked up): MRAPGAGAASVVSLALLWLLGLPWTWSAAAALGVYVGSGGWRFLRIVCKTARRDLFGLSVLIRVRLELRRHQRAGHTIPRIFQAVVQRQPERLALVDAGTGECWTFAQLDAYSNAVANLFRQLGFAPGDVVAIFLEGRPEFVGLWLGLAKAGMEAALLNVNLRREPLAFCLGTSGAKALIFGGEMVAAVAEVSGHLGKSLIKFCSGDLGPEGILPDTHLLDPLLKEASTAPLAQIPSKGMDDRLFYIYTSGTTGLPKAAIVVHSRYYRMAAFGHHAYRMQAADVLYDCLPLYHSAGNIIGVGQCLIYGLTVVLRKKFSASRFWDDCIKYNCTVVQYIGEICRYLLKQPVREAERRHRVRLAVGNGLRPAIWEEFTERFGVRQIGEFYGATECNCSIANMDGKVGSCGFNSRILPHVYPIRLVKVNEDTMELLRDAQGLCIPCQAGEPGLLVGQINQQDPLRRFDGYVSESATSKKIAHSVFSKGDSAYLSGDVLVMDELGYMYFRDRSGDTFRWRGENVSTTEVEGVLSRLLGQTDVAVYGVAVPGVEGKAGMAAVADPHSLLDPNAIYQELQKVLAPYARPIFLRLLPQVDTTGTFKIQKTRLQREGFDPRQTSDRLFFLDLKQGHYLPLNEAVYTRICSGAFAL
Chain of UniProt Q13043 (Q13043 whole entry, looked up): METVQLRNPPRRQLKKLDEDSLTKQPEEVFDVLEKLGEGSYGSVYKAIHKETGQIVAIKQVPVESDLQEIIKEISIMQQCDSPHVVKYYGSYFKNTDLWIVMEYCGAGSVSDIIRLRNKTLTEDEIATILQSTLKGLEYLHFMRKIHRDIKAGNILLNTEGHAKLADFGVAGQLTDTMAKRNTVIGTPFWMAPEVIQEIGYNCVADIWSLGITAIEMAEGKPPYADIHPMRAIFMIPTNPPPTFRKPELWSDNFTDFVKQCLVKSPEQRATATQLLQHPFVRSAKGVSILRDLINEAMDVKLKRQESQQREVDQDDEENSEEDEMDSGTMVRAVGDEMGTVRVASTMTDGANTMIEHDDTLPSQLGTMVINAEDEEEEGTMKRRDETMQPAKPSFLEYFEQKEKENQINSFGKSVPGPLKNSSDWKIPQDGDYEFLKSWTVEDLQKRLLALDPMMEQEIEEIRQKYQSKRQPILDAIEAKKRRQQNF
Chain of UniProt Q9Y5L4 (Q9Y5L4 whole entry, looked up): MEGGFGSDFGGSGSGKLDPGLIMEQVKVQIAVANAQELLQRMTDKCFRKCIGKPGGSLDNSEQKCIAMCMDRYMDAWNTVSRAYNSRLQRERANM

| Target | log2 fold change (bafetinib) | log2 fold change [1] | log2 fold change (nilotinib) | log2 fold change [2] | log2 fold change (dasatinib) | log2 fold change [3] | log2 fold change [4] | log2 fold change (tipifarnib) | log2 fold change (mubritinib) | log2 fold change [5] |
| --- | --- | --- | --- | --- | --- | --- | --- | --- | --- | --- |
| SRSF6 (UniProt Q13247) | 0.578 | 0.192 | 0.155 | -0.813 (active) | 0.079 | 0.095 | -0.251 | 0.212 | -0.014 | – |
| TJP2 isoform 7 (UniProt Q9UDY2) | 0.05 | 0.149 | 0.014 | -0.207 | -0.191 | -0.025 | 0.009 | -0.094 | 0.002 | 0.014 |
| TIMM13 (UniProt Q9Y5L4) | 0.086 | 0.156 | 0.018 | -0.017 | 0 | 0.035 | 0.07 | -0.111 | 0.005 | -0.003 |
| TBC1D24 (UniProt Q9ULP9) | -0.007 | 0.049 | -0.069 | -0.318 (active) | -0.15 | -0.219 | 0.098 | -0.106 | 0.097 | -0.045 |
| SYNE1 (UniProt Q8NF91) | -0.051 | 0.008 | 0.021 | -0.281 | -0.074 | -0.074 | 0.079 | – | 0.182 | -0.098 |
| TATDN2 (UniProt Q93075) | 0.088 | -0.151 | 0.137 | -0.217 | -0.042 | -0.043 | -0.059 | 0.074 | – | – |
| SLC27A2 (UniProt O14975) | 0.044 | 0.005 | 0.179 | -0.104 | -0.106 | 0.025 | 0.054 | 0.187 | -0.001 | 0.073 |
| STK4 (UniProt Q13043) | -0.053 | -0.027 | -0.003 | 0.143 | -0.052 | -0.016 | 0.005 | 0.039 | -0.028 | 0 |
| SLC39A1 (UniProt Q9NY26) | – | 0.116 | – | – | – | – | -0.17 | – | – | – |
| SYK (UniProt P43405) | 0.276 | – | – | – | -0.356 | – | 0.141 | 0.075 | – | -0.041 |
| TCOF1 isoform 6 (UniProt Q13428) | 0.137 | – | -0.102 | 0.14 | – | -0.033 | 0.07 | – | -0.091 | -0.061 |
| SSB (UniProt E7ERC4) | – | -0.025 | – | – | -0.528 | – | – | – | -0.063 | – |
| TANGO6 (UniProt Q9C0B7) | 0.033 | – | -0.018 | -0.066 | -0.216 | -0.006 | 0.083 | -0.067 | 0.042 | -0.048 |
| SLC8B1 (UniProt Q6J4K2) | -0.149 | 0.006 | – | – | -0.012 | – | -0.019 | 0.058 | – | 0.103 |
| TBP (UniProt P20226) | -0.039 | – | 0.008 | 0.093 | 0.104 | 0.079 | -0.112 | 0.013 | 0.004 | 0.036 |
| TM7SF2 (UniProt O76062) | – | – | -0.113 | -0.059 | -0.25 | 0.018 | 0.035 | -0.067 | – | 0.046 |
| SLC46A1 (UniProt Q96NT5) | – | -0.016 | – | – | – | – | -0.119 | – | – | – |
| SMARCA4 (UniProt P51532) | 0.149 | -0.118 | – | – | 0.118 | – | -0.036 | 0.197 | 0.101 | 0.033 |
| SLC27A1 (UniProt Q6PCB7) | 0.047 | – | -0.087 | -0.009 | -0.152 | 0.079 | -0.053 | 0.094 | 0.431 (active) | 0.046 |

| Target | log2 fold change (bafetinib) | log2 fold change [1] | log2 fold change (nilotinib) | log2 fold change [2] | log2 fold change (dasatinib) | log2 fold change [3] | log2 fold change [4] | log2 fold change (tipifarnib) | log2 fold change (mubritinib) | log2 fold change [5] |
| --- | --- | --- | --- | --- | --- | --- | --- | --- | --- | --- |
| SPAG9 isoform 4 (UniProt O60271) | -0.301 | – | 0.073 | -0.118 | – | 0.022 | -0.072 | – | 0.074 | 0.11 |
| SMARCB1 (UniProt Q12824) | – | -0.277 | – | – | -0.059 | – | -0.122 | – | – | – |
| TDP1 (UniProt Q9NUW8) | – | – | – | – | – | – | -0.1 | – | – | – |
| TAOK2 (UniProt Q9UL54) | – | 0.092 | -0.032 | 0.048 | – | -0.028 | – | 0.014 | 0.01 | -0.093 |
| SMPD4 isoform 2 (UniProt Q9NXE4) | -0.026 | 0.151 | – | – | -0.285 | – | 0.09 | -0.111 | 0.108 | – |
| SNX2 isoform 2 (UniProt O60749) | -0.163 | – | – | – | -0.097 | – | 0.16 | -0.155 | – | – |
| SP2 (UniProt Q02086) | – | – | – | – | 0.001 | – | – | – | – | – |
| SLC35F6 (UniProt Q8N357) | -0.208 | – | -0.037 | -0.13 | 0.078 | 0.143 | 0.049 | 0.01 | 0.072 | 0.052 |
| SMDT1 (UniProt Q9H4I9) | -0.138 | 0.006 | – | – | 0.005 | – | 0.137 | – | 0.068 | – |
| THAP9 (UniProt Q9H5L6) | 0.191 | – | 0.03 | -0.009 | -0.082 | -0.04 | 0.119 | – | 0.17 | 0.072 |
| SREBF1 isoform 4 (UniProt P36956) | -0.357 | – | – | – | -0.043 | – | – | – | -0.004 | – |
| TMBIM6 isoform 2 (UniProt P55061) | -0.135 | – | -0.158 | 0.028 | -0.081 | -0.037 | 0.063 | -0.269 | 0.036 | -0.073 |
| SLC35B1 isoform 2 (UniProt P78383) | -0.018 | – | -0.065 | 0.052 | 0.142 | -0.097 | -0.13 | – | 0.016 | -0.172 |
| SLC38A2 (UniProt Q96QD8) | -0.112 | – | -0.037 | 0.039 | 0.047 | 0.029 | -0.055 | -0.073 | 0.017 | 0.029 |
| SLC9A6 isoform 3 (UniProt Q92581) | -0.096 | – | – | – | 0.065 | – | 0.048 | 0.028 | – | – |
| TAF6L (UniProt Q9Y6J9) | – | -0.078 | 0.032 | -0.048 | -0.224 | 0.046 | -0.106 | 0.055 | 0.104 | -0.018 |
| SLC35B4 (UniProt Q969S0) | -0.12 | – | 0.027 | 0.016 | – | 0.1 | – | – | 0.032 | – |
| SSBP4 (UniProt U3KPY3) | – | – | – | – | – | – | – | – | 0.046 | – |
| SOX5 (UniProt P35711) | -0.06 | – | -0.437 (active) | -0.011 | – | 0.211 | 0.042 | 0.027 | 0.064 | -0.039 |
